The values below come from PubChem BioAssay (Tox21).

Assay [1] can be described thus: Nuclear factor erythroid 2-related factor 2/antioxidant responsive element (Nrf2/ARE) small molecule agonists: luciferase reporter gene qHTS assay in human keratinocytes (AID 1919969; also: nearly all actives have a fitted effect of over 35% in size; also: potency is read from the fitted curve at half-maximal effect). (Reporter assays use an easily measured gene product as a stand-in for the process of interest.)
The target of assay [2] is Gonadotropin-releasing hormone receptor (Homo sapiens) (UniProt P30968). In words: Human gonadotropin-releasing hormone receptor (GnRHR) small molecule agonists, calcium flux assay in GnRHR-HEK293 cells (AID 1920063). Also: nearly all actives have a fitted effect of over 35% in size. In a few lines: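 GnRHR-HEK293, 1500 cells/well, 18 h 37 C/5% CO2; Ca dye 1 h 37 C; cpd pinned (DMSO), agonist mode; kinetic FL 480/540, 3 min, 1 s reads; 15 conc, n=3.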

Assay [3] has as its target KiSS-1 receptor (Homo sapiens) (UniProt Q969F8). Briefly: Human kisspeptin (KISS1R) small molecule agonists, calcium flux assay in KISS1R-HEK293 cells (AID 1920064; active = well fitted activation curve with a large enough effect in the repeat runs). Summed up:
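Stable human KISS1R HEK293 line; 18 h plating, 37 C/5% CO2; calcium dye 1 h 37 C; compound pin transfer; kinetic fluorescence Ex/Em 480/540, 3 min.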

The nature of assay [4]: G protein-coupled receptor (GPCR) small molecule agonists, calcium flux assay: HEK293 wild type cell line counter screen (AID 1920065). In a few lines:
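Kinetic fluorescence at Ex/Em 480/540, recorded every second over 3 min, served as the read-out after compound addition. Each compound was tested at 15 concentrations in triplicate on cells pre-loaded with calcium dye for 1 h.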
For orientation: A change in cytosolic calcium serves as a functional read-out for many receptors and channels.

Assay [5] in a line: p53 small molecule agonists, cell-based qHTS assay with rat liver microsomes (AID 1963578). Summed up:
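Cells carrying a p53 response element–beta-lactamase reporter were plated and rested 5 h, then dosed with compound in DMSO plus rat liver microsomes and NADPH, each at 0.5 mg/mL final. After 16 h at 37 C, LiveBLAzer substrate was added for 2 h.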
In general terms: Quantitative high-throughput screening tests each substance at several concentrations.

Assay [6] can be described thus: p53 small molecule agonists, cell-based qHTS assay with human liver microsomes: qHTS cell viability counter screen (AID 1963579). Also: nearly all actives have a fitted effect of over 45% in size. In a few lines:
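Cytotoxicity counter screen: p53RE-bla, 4,000 cells/well; 5 h settle, 37 C/5% CO2; cpd + HLM 0.5 mg/mL + NADPH 0.5 mg/mL (final); 16 h, 37 C; CellTiter-Glo, 30 min RT, luminescence.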

Assay [7] in a line: p53 small molecule agonists, cell-based qHTS assay with rat liver microsomes: qHTS cell viability counter screen (AID 1963580). Also: nearly all actives have a fitted effect of over 45% in size. Summed up:
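p53RE-bla HCT-116 cells were exposed 16 h at 37 C to compounds with rat liver microsomes (0.5 mg/mL) and NADPH (0.5 mg/mL). Viability was measured in the same wells as ATP content by CellTiter-Glo luminescence.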

Assay [8] can be described thus: p53 small molecule agonists, cell-based qHTS assay: qHTS cell viability counter screen (AID 1963581). Also: nearly all actives have a fitted effect of over 45% in size. Summed up: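 HCT-116 p53RE-bla cells, 4,000/well, plated 5 h before compound pin transfer; 16 h at 37 C; bla substrate 2 h RT; then CellTiter-Glo, 30 min RT, luminescence.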
Assay [9] can be described thus: p53 small molecule agonists, cell-based qHTS assay (AID 1963582; active = well fitted activation curve with a large enough effect in the signal ratio in the repeat runs, not every such curve was filed as active; the % refers to the signal ratio). In a few lines:
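Reporter line: p53RE-bla. Pre-incubation 5 h, 37 C, 5% CO2; compound (DMSO, pin tool) 16 h, 37 C; B/G FRET substrate 2 h RT; fluorescence intensity read.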

Assay [10] addresses 5-hydroxytryptamine receptor 2A (Homo sapiens) (UniProt P28223). In words: 5-hydroxytryptamine receptor 2A (HTR2A) small molecule antagonists, cell-based qHTS assay (AID 1963586). Also: nearly all actives have a fitted effect of over 45% in size. Summed up: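 Antagonist-mode intracellular calcium assay: DOI (4 nM) added after 5 min compound pre-incubation at room temperature to dye-loaded HTR2A-CHO cells. Fluorescence followed for 3 min, sampled every second.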

Assay [11] shares this target. In words: 5-hydroxytryptamine receptor 2A (HTR2A) small molecule agonists, cell-based qHTS assay (AID 1963587). Also: nearly all actives have a fitted effect of over 30% in size. Summed up: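 CHO cells stably expressing human HTR2A, plated 18 h, loaded with calcium dye 1 h at 37 C. Agonist mode: compounds added and intracellular calcium fluorescence recorded kinetically for 2 min at 1 sec intervals.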
Assay [12] deals with Muscarinic acetylcholine receptor M1 (Homo sapiens) (UniProt P11229). In words: Cholinergic receptor muscarinic 1 (CHRM1) small molecule antagonists, cell-based qHTS assay (AID 1963588). Also: nearly all actives have a fitted effect of over 40% in size. In a few lines: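 CHRM1-CHO calcium-flux assay, antagonist mode. Cells were seeded 18 h, dye-loaded 1 h at 37 C and given compound for 5 min at RT, then acetylcholine was added at 50nM. FDSS fluorescence was read 3 min; 15 concentrations, three runs.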

For assay [13] the target is unchanged. Briefly: Cholinergic receptor muscarinic 1 (CHRM1) small molecule agonists, cell-based qHTS assay (AID 1963589). Also: nearly all actives have a fitted effect of over 35% in size. In a few lines: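 Human M1 in stable CHO line; 18 h plating, 1 h dye load 37 C; cpd added (agonist mode); Ca2+ fluorescence kinetic read, 1 s intervals; 15 conc, 3 runs.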
Assay [14] concerns the target Beta-2 adrenergic receptor (Homo sapiens) (UniProt P07550). In words: Adrenergic beta2 receptor (ADRB2) small molecule antagonists, cell-based qHTS assay (AID 1963592). Also: series mostly up to about 92 µM; nearly all actives have a fitted effect of over 50% in size. Summed up:
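Cells (CHO, stable ADRB2 overexpression) incubated 18-20hr at 37C; compounds added from DMSO; agonist mix (1nM isoproterenol, 100uM IBMX, 25uM Ro-20-1724) added; 0.5hr RT; d2-cAMP and anti-cAMP-cryptate added; 1hr RT; 665/615 nm read.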

The target of assay [15] is D(2) dopamine receptor (Homo sapiens) (UniProt P14416). Briefly: Dopamine D2 receptor (DRD2) small molecule agonists, cell-based qHTS assay (AID 1963594). Also: nearly all actives have a fitted effect of over 35% in size. In a few lines: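 HEK293 cells stably expressing human DRD2, pre-treated with PDE inhibitor Ro20-1724 (0.1 mM final) and compound 10 min at room temperature, then stimulated with NKH477 (200nM […]) for 30 min. cAMP read by HTRF (665/620 nm).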

The target is the same in assay [16]. Briefly: Dopamine D2 receptor (DRD2) small molecule antagonists, cell-based qHTS assay (AID 1963595; active = well fitted inhibition curve with a large enough effect in the signal ratio in the repeat runs, with a control signal flat; the % refers to the signal ratio). Summed up: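 In this cell-based antagonist screen, compounds act for 10 min at room temperature before a 30 min challenge with 12 nM quinpirole and 200 nM NKH477. cAMP is quantified by HTRF competition in DRD2-HEK293 cells containing 0.1 mM Ro20-1724.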
Assay [17] can be described thus: p53 small molecule agonists, cell-based qHTS assay with human liver microsomes (AID 1963577). Summed up: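 Fluorescence of the beta-lactamase reporter in p53RE-bla cells, detected with LiveBLAzer substrate (2 h, room temperature, dark), served as the read-out after 16 h compound exposure at 37 C with human liver microsomes and NADPH, each 0.5 mg/mL final.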
The nature of assay [18]: cAMP Responsive Elements (CRE) small molecule agonists, cell-based qHTS assay (AID 1963590). In a few lines:
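HEK 293T CRE-bla, 2,000 cells/well, 18 h preincubation 37 C/5% CO2; cpds (DMSO) pinned, 3 h; LiveBLAzer B/G FRET substrate, 2 h RT.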

A short description of assay [19]: cAMP Responsive Elements (CRE) small molecule antagonists, cell-based qHTS assay (AID 1963591; active = well fitted inhibition curve with a large enough effect in the signal ratio in the repeat runs, not every such curve was filed as active; the % refers to the signal ratio). Summed up:
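Beta-lactamase reporter read by FRET substrate (LiveBLAzer B/G) after 2 h at room temperature. CRE-bla HEK293T cells had received compound plus 0.25 uM (final) NKH477 for 3 h at 37 °C.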

Assay [20] deals with Beta-2 adrenergic receptor (Homo sapiens) (UniProt P07550). Briefly: Adrenergic beta2 receptor (ADRB2) small molecule agonists, cell-based qHTS assay (AID 1963593).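 Also: CHO cells stably overexpressing human ADRB2.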 In a few lines: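 CHO cells stably over-expressing ADRB2 were plated overnight at 37C, then dosed with compounds plus a stimulation mix containing 100uM IBMX and 25uM Ro-20-1724 for 0.5hr at room temperature. cAMP was measured by HTRF competition, 1hr.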

Inconclusive results are not listed. The source made the active and inactive calls. Unless noted, calls follow the shape of the full dose curve.

Chain of Muscarinic acetylcholine receptor M1 (Homo sapiens) (P11229 whole entry, looked up): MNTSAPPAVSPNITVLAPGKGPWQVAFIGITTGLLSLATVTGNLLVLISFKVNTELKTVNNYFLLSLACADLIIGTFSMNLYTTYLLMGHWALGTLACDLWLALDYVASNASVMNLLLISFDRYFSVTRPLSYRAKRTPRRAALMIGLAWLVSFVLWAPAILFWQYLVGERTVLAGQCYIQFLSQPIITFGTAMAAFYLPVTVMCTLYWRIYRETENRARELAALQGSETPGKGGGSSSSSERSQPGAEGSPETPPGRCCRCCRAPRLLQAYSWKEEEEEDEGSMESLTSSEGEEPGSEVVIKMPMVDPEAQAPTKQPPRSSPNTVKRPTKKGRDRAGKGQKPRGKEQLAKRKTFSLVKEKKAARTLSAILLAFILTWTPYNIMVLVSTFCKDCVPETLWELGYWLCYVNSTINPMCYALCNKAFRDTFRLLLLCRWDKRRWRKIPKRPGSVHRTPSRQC
Chain of 5-hydroxytryptamine receptor 2A (Homo sapiens) (P28223 whole entry, looked up): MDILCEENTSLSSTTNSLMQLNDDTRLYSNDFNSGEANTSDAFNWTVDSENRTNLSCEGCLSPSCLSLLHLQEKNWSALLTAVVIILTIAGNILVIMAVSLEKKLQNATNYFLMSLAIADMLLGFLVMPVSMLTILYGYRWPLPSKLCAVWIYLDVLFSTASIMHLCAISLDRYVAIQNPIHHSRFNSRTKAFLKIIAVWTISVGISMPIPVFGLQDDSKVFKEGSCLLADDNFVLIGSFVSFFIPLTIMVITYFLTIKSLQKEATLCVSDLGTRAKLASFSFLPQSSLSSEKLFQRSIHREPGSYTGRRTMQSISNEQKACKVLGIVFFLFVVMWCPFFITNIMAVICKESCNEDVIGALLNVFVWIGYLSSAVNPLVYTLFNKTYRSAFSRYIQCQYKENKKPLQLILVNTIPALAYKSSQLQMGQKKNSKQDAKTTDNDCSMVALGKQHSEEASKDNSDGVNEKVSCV
Chain of KiSS-1 receptor (Homo sapiens) (Q969F8 whole entry, looked up): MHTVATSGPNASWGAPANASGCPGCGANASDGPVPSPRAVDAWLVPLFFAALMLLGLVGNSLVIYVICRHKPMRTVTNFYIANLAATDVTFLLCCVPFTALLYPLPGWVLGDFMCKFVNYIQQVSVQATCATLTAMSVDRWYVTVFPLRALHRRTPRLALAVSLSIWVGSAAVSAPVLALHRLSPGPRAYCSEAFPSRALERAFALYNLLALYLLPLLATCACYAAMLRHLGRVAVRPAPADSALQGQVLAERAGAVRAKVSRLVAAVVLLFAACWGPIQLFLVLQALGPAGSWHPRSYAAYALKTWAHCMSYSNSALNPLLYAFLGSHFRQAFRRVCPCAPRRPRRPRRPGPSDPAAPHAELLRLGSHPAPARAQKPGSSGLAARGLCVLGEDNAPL
Chain of Gonadotropin-releasing hormone receptor (Homo sapiens) (P30968 whole entry, looked up): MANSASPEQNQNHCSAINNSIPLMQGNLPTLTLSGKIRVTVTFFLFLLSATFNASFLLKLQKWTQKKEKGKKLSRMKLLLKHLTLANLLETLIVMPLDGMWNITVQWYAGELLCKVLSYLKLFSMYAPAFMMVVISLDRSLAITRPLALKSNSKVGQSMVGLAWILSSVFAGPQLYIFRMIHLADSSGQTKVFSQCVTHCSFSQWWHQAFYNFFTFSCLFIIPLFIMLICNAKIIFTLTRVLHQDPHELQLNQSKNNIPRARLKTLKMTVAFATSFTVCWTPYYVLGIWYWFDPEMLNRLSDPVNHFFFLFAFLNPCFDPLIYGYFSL
Chain of Beta-2 adrenergic receptor (Homo sapiens) (P07550 whole entry, looked up): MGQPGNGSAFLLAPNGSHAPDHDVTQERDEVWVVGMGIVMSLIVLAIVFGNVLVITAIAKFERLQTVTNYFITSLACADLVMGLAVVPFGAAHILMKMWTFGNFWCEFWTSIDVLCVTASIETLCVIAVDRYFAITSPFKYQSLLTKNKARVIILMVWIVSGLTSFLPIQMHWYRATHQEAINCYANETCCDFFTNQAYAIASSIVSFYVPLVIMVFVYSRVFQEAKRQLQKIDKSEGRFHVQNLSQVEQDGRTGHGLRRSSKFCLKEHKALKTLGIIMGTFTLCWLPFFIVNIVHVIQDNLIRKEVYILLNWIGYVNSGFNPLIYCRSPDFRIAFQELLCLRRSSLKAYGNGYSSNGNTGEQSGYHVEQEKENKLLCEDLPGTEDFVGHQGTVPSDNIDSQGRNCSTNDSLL
Chain of D(2) dopamine receptor (Homo sapiens) (P14416 whole entry, looked up): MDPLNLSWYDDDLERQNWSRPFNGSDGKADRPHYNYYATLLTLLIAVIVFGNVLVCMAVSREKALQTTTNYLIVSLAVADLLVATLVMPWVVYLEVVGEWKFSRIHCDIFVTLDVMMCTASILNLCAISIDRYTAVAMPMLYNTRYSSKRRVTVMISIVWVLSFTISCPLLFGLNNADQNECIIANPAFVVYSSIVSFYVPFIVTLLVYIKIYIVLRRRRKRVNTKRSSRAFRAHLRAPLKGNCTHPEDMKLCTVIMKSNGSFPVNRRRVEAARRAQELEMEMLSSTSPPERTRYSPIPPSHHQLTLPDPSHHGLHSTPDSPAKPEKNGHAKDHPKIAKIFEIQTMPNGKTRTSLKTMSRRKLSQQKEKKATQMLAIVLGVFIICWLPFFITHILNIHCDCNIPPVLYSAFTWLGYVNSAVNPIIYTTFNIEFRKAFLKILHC

Regarding `CCC(COC(=O)c1cc(OC)c(OC)c(OC)c1)(c1ccccc1)N(C)C` (configuration not stated), the Potency entry in assay [1], in [2], in assay [3], in [4], in assay [5] and in [6] was “inactive” each time. Besides, the Potency entry in assay [7], in assay [8], in [9], in assay [10], in assay [11] and in [12] was “inactive” each time. Further, the Potency result in assay [13], in assay [14], in assay [15] and in [16] was “inactive” throughout.
On to `Cc1cc(C)cc(OP(=O)(Oc2cc(C)cc(C)c2)Oc2cc(C)cc(C)c2)c1`, for which the Potency entry in assay [1], in assay [2], in assay [3], in assay [4], in [17] and in assay [6] was “inactive” in each case. In addition, the Potency result in [7], in [8], in assay [9], in assay [10], in assay [11] and in assay [12] was “inactive” each time. Also, the Potency entry in assay [13], in [18], in [19], in [14], in assay [15] and in assay [16] was “inactive” each time.
For the compound `O=C(NC(=O)c1c(F)cccc1F)Nc1cc(Cl)c(F)c(Cl)c1F`, the Potency entry in [1], in [2], in assay [3], in assay [4], in assay [5] and in assay [6] was “inactive” throughout. Besides, the Potency entry in assay [8], in assay [9], in assay [10], in [11], in assay [12] and in [13] was “inactive” each time. Besides, the Potency result in assay [18], in [14], in [20], in assay [15] and in [16] was “inactive” each time.
Turning to `Cc1cccc2sc3nncn3c12`, the Potency result in assay [1], in [2], in assay [3], in assay [4], in assay [17] and in assay [6] was “inactive” throughout. The Potency entry in assay [7], in [8], in assay [9], in [10], in assay [11] and in assay [12] was “inactive” in each case. Besides, the Potency entry in [13], in assay [18], in [14], in assay [20], in assay [15] and in assay [16] was “inactive” throughout.
Take `CN[C@@H](C)[C@H](O)c1ccccc1`: the Potency entry in assay [1], in assay [2], in [3], in assay [4], in assay [5] and in [7] was “inactive” each time. Also, the Potency entry in assay [8], in assay [9], in assay [10], in assay [11], in assay [12] and in assay [13] was “inactive” throughout. Also, the Potency result in assay [18], in assay [20], in assay [15] and in assay [16] was “inactive” each time.
Take `O=C(c1ccccc1)C(Cl)Cl`: the Potency in [1] was 27.3 µM (active). The Potency entry in assay [2], in assay [3], in assay [4], in assay [17], in assay [6] and in assay [8] was “inactive” throughout. In addition, the Potency result in assay [10], in assay [12], in [13], in [18], in [14] and in assay [15] was “inactive” in each case. In [16], the Potency result was “inactive”.
For the compound `COC(C)(C)CCC[C@H](C)C/C=C/C(C)=C/C(=O)OC(C)C`, the Potency in [1] is 61.1 µM (active). The Potency result in [2], in [3], in [4], in assay [5], in assay [6] and in assay [7] was “inactive” each time. For the same compound, the Potency result in assay [8], in [11], in assay [12], in assay [14], in assay [20] and in assay [16] was “inactive” in each case.
